# Experimental data as given in PubChem BioAssay AID1159580 (chemical genetic matrix, 2015).
# Where “and” joins values, the source holds several entries; their conditions need not be identical. Identical values can stand only once. About 2,000 (36%) of roughly 5,500 compounds were called active. Not shown: some 18% with an inconclusive outcome. No stated cut-off is given here; in the data, active means normalized growth mostly below about 0.91 (no sharp cut-off); inconclusive means no clear call, values can overlap the other calls; inactive means mostly above about 0.92. The list shows a part of the results.
# Assay: chemical genetic growth profiling, strain panel (AID 1159580);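 further: tested at 20 µM; growth read once vehicle control cultures reached saturation at 30 °C; 1 = growth at the plate median or of vehicle wells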
# Conditions: S. cerevisiae deletion strains, growth OD
compound,measurement,setting,value
C[n+]1c2cc(N)ccc2cc2ccc(N)cc21,normalized growth,"locus YAL013W, strain DEP1, stronger effect = lower value",0.748 (active)
same,normalized growth,"locus YAL021C, strain ccr4, stronger effect = lower value",0.335 (active)
same,normalized growth,"locus YAL026C, strain drs2, stronger effect = lower value",0.586 (active)
same,normalized growth,"locus YAL030W, strain snc1, stronger effect = lower value",0.505 (active)
same,normalized growth,"locus YBL061C, strain skt5, stronger effect = lower value",0.616 (active)
same,normalized growth,"locus YBR009C, strain hhf1, stronger effect = lower value",0.356 (active)
same,normalized growth,"locus YBR021W, strain FUR4, stronger effect = lower value",1.11 (inactive)
same,normalized growth,"locus YBR023C, strain chs3, stronger effect = lower value",0.666 (active)
same,normalized growth,"locus YBR171W, strain sec66, stronger effect = lower value",0.934 (inactive)
same,normalized growth,"locus YBR229C, strain ROT2, stronger effect = lower value",0.888 (active)
same,normalized growth,"locus YBR231C, strain swc5, stronger effect = lower value",0.359 (active)
same,normalized growth,"locus YBR279W, strain paf1, stronger effect = lower value",0.701 (active)
same,normalized growth,"locus YCL011C, strain gbp2, stronger effect = lower value",0.438 (active)
same,normalized growth,"locus YCL016C, strain dcc1, stronger effect = lower value",0.331 (active)
same,normalized growth,"locus YCL029C, strain bik1, stronger effect = lower value",0.67 (active)
same,normalized growth,"locus YCL069W, strain vba3, stronger effect = lower value",0.588 (active)
same,normalized growth,"locus YCR088W, strain abp1, stronger effect = lower value",0.55 (active)
same,normalized growth,"locus YDL005C, strain med2, stronger effect = lower value",0.572 (active)
same,normalized growth,"locus YDL035C, strain GPR1, stronger effect = lower value",0.72 (active)
same,normalized growth,"locus YDL040C, strain nat1, stronger effect = lower value",0.718 (active)
same,normalized growth,"locus YDL074C, strain BRE1, stronger effect = lower value",0.575 (active)
same,normalized growth,"locus YDL101C, strain DUN1, stronger effect = lower value",0.761 (active)
same,normalized growth,"locus YDL134C, strain PPH21, stronger effect = lower value",0.726 (active)
same,normalized growth,"locus YDL185W, strain tfp1, stronger effect = lower value",0.938 (inactive)
same,normalized growth,"locus YDL192W, strain arf1, stronger effect = lower value",0.844 (active)
same,normalized growth,"locus YDR001C, strain nth1, stronger effect = lower value",0.74 (active)
same,normalized growth,"locus YDR069C, strain doa4, stronger effect = lower value",0.591 (active)
same,normalized growth,"locus YDR101C, strain arx1, stronger effect = lower value",0.81 (active)
same,normalized growth,"locus YDR137W, strain rgp1, stronger effect = lower value",0.616 (active)
same,normalized growth,"locus YDR150W, strain NUM1, stronger effect = lower value",0.831 (active)
same,normalized growth,"locus YDR159W, strain sac3, stronger effect = lower value",0.77 (active)
same,normalized growth,"locus YDR162C, strain NBP2, stronger effect = lower value",0.723 (active)
same,normalized growth,"locus YDR195W, strain ref2",1.22 [resistant] (active)
same,normalized growth,"locus YDR297W, strain sur2, stronger effect = lower value",0.652 (active)
same,normalized growth,"locus YDR318W, strain mcm21, stronger effect = lower value",0.834 (active)
same,normalized growth,"locus YDR334W, strain swr1, stronger effect = lower value",0.412 (active)
same,normalized growth,"locus YDR335W, strain msn5, stronger effect = lower value",0.499 (active)
same,normalized growth,"locus YDR388W, stronger effect = lower value",0.722 (active)
same,normalized growth,"locus YDR392W, strain spt3, stronger effect = lower value",0.352 (active)
same,normalized growth,"locus YDR502C, strain sam2, stronger effect = lower value",0.793 (active)
same,normalized growth,"locus YEL003W, strain gim4, stronger effect = lower value",0.491 (active)
same,normalized growth,"locus YEL037C, strain rad23, stronger effect = lower value",0.437 (active)
same,normalized growth,"locus YEL061C, strain CIN8 (second series), stronger effect = lower value",0.652 (active)
same,normalized growth,"locus YEL061C, strain CIN8, stronger effect = lower value",0.851 (active)
same,normalized growth,"locus YER015W, strain faa2, stronger effect = lower value",0.498 (active)
same,normalized growth,"locus YER016W, strain bim1, stronger effect = lower value",0.479 (active)
same,normalized growth,"locus YER110C, stronger effect = lower value",0.961 (inactive)
same,normalized growth,"locus YER111C, strain swi4, stronger effect = lower value",0.633 (active)
same,normalized growth,"locus YER155C, strain BEM2 (second series), stronger effect = lower value",0.272 (active)
same,normalized growth,"locus YER155C, strain BEM2, stronger effect = lower value",0.935 (inactive)
same,normalized growth,"locus YER167W, strain BCK2, stronger effect = lower value",0.754 (active)
same,normalized growth,"locus YFR010W, strain ubp6, stronger effect = lower value",0.536 (active)
same,normalized growth,"locus YGL078C, strain dbp3, stronger effect = lower value",0.937 (inactive)
same,normalized growth,"locus YGL086W, strain mad1, stronger effect = lower value",0.778 (active)
same,normalized growth,"locus YGL167C, strain pmr1, stronger effect = lower value",0.938 (inactive)
same,normalized growth,"locus YGL173C, strain kem1, stronger effect = lower value",0.481 (active)
same,normalized growth,"locus YGL227W, strain vid30, stronger effect = lower value",0.671 (active)
same,normalized growth,"locus YGL240W, strain doc1, stronger effect = lower value",0.63 (active)
same,normalized growth,"locus YGL248W, strain PDE1, stronger effect = lower value",0.758 (active)
same,normalized growth,"locus YGL253W, strain hxk2, stronger effect = lower value",0.425 (active)
same,normalized growth,"locus YGR078C, strain PAC10, stronger effect = lower value",0.722 (active)
same,normalized growth,"locus YGR135W, strain pre9, stronger effect = lower value",0.777 (active)
same,normalized growth,"locus YGR229C, strain SMI1, stronger effect = lower value",0.704 (active)
same,normalized growth,"locus YGR252W, strain gcn5, stronger effect = lower value",0.531 (active)
same,normalized growth,"locus YHR013C, strain ard1, stronger effect = lower value",0.397 (active)
same,normalized growth,"locus YHR027C, strain rpn1, stronger effect = lower value",0.546 (active)
same,normalized growth,"locus YHR030C, strain SLT2, stronger effect = lower value",0.724 (active) and 0.882 (inactive)
same,normalized growth,"locus YHR079C, strain IRE1 (second series), stronger effect = lower value",0.779 (active)
same,normalized growth,"locus YHR079C, strain IRE1, stronger effect = lower value",0.841 (active)
same,normalized growth,"locus YHR094C, strain hxt1, stronger effect = lower value",0.939 (inactive)
same,normalized growth,"locus YHR129C, strain ARP1, stronger effect = lower value",0.897 (active)
same,normalized growth,"locus YHR142W, strain chs7, stronger effect = lower value",0.44 (active)
same,normalized growth,"locus YHR200W, strain rpn10, stronger effect = lower value",0.682 (active)
same,normalized growth,"locus YIL066C, strain RNR3, stronger effect = lower value",0.792 (active)
same,normalized growth,"locus YIL073C, strain SPO22, stronger effect = lower value",0.534 (active)
same,normalized growth,"locus YIL125W, strain kgd1, stronger effect = lower value",0.945 (inactive)
same,normalized growth,"locus YIR030C, strain dcg1, stronger effect = lower value",0.859 (active)
same,normalized growth,"locus YJL092W, strain hpr5, stronger effect = lower value",0.253 (active)
same,normalized growth,"locus YJL095W, strain BCK1 (second series), stronger effect = lower value",0.487 (active)
same,normalized growth,"locus YJL095W, strain BCK1, stronger effect = lower value",0.486 (active) and 0.879 (active)
same,normalized growth,"locus YJL115W, strain asf1, stronger effect = lower value",0.369 (active)
same,normalized growth,"locus YJL129C, strain trk1, stronger effect = lower value",0.773 (active)
same,normalized growth,"locus YJL134W, strain LCB3, stronger effect = lower value",0.912 (active)
same,normalized growth,"locus YJL154C, strain vps35, stronger effect = lower value",0.808 (active)
same,normalized growth,"locus YJL164C, strain tpk1, stronger effect = lower value",0.417 (active)
same,normalized growth,"locus YJL166W, strain qcr8, stronger effect = lower value",0.392 (active)
same,normalized growth,"locus YJL168C, strain set2, stronger effect = lower value",0.91 (active)
same,normalized growth,"locus YJL187C, strain SWE1 (second series), stronger effect = lower value",0.708 (active)
same,normalized growth,"locus YJR043C, strain POL32, stronger effect = lower value",0.703 (active)
same,normalized growth,"locus YJR066W, strain TOR1, stronger effect = lower value",0.849 (inactive)
same,normalized growth,"locus YJR075W, strain HOC1, stronger effect = lower value",0.566 (active)
